From PubChem BioAssay come the findings set out here.

Test [1] in a line: viability loss in pontine glioma line – cell-based, SU-DIPG-XVII, MIPE5.0, CellTiter-Glo, qHTS, dose response (AID 1347060; cut-off not given, nearly all actives have AC50 up to about 26 µM;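 as to AC50: cells exposed to compound for 48 hours before viability readout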). As to conditions: CellTiter-Glo ATP luminescence. In general terms: Cellular ATP, detected with luciferase, serves as a proxy for viable cell number.
Test [2] in a line: viability loss in pontine glioma line – cell-based, JHH-DIPG-1, MIPE4.0, CellTiter-Glo, qHTS, dose response (AID 1347062; cut-off not given, nearly all actives have AC50 up to about 27 µM;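 as to AC50: cells exposed to compound for two days before readout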). As to conditions: JHH-DIPG-1 viability, CellTiter-Glo ATP luminescence.
Test [3] can be described thus: viability loss in pontine glioma line – cell-based, SU-DIPG-IV, MIPE4.0, CellTiter-Glo, qHTS, dose response (AID 1347063; cut-off not given, nearly all actives have AC50 up to about 30 µM;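 also: compound exposure lasted 48 hours before the viability readout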). As to conditions: CellTiter-Glo ATP luminescence.
Test [4] can be described thus: viability loss in pontine glioma line – cell-based, SU-DIPG-XXV, MIPE5.0, CellTiter-Glo, qHTS, dose response (AID 1347065; cut-off not given, nearly all actives have AC50 up to about 26 µM;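 also: cells exposed to compound for 48 hours before ATP readout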). The following applies: CellTiter-Glo ATP luminescence.
Test [5] in a line: JHH-DIPG-1 glioma cell viability, MIPE5.0 library, CellTiter-Glo luminescence, qHTS (AID 1347067; cut-off not given, nearly all actives have AC50 up to about 26 µM;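 also: cells exposed to compound for 48 hours before readout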). As to conditions: JHH-DIPG-1 glioma viability, CellTiter-Glo ATP luminescence.
The nature of test [6]: growth inhibition of DIPG cells – cell-based, MIPE5.0 library, qHTS (AID 1347068; cut-off not given, nearly all actives have IC50 up to about 30 µM;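 as to IC50: cells exposed to compound for 48 hours before viability readout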). The following applies: SU-DIPG-XXV viability.
Test [7] is described as follows: growth inhibition of DIPG cells – cell-based, MIPE4.0 library, CellTiter-Glo luminescence, qHTS (AID 1347066; cut-off not given, nearly all actives have AC50 up to about 30 µM;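 also: cells exposed to compound for 48 hours before readout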). The following applies: SU-DIPG-VI viability, CellTiter-Glo ATP luminescence.
Test [8] in a line: viability loss with induced miR-34 in A549 – imaging, A549 dox-inducible miR-34, nuclei and caspase counts, primary screen (AID 1347080;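 active = compounds whose cell count with miR-34 switched on is under 0.7 times the count with it off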). As to conditions: A549 miR-34 inducible, Hoechst nuclei count, 48 h.
The nature of test [9]: MELAS cybrid and Rieske KO viability enhancers – cell-based, MELAS cybrids, Rieske KO mouse fibroblasts, CellTiter-Glo, primary screen (AID 1508586;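 active = mean z-score across replicates of 1.96 or higher in either the MELAS or the Rieske mutant cell line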;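 also: z relative to plate mean and SD of compound and empty wells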). As to conditions: low glucose.
A short description of test [10]: compounds altering HSF1 focus formation in cells – imaging, Selleck Cancer Library (AID 1347162; in the data active = plate-normalised HSF1 focus index below about 0.46). As to conditions: human cells, HSF1 nuclear foci imaging, at 10 µM; SSMD: measured here: HSF1 foci SSMD mean; cell count: measured here: cell number; plate-normalised HSF1 focus index: stronger effect = lower value.
A short description of test [11]: drug combination growth inhibition, ovarian cancer – cell-based, oncology-focused library, rucaparib conditional, profiling panel (AID 1508598). As to conditions: patient-derived ovarian cancer cells, CellTiter-Glo viability, 144 h, stronger effect = lower value.

Molecules are shown by their SMILES. Where “and” joins values, the source holds several entries; their conditions need not be identical. Equal values may be shown once. Records with an inconclusive call do not appear. Calls of active or inactive are those of the source.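 The calls were made as follows, unless noted: active = normalized viability below 100% at a tested concentration; inactive = the rest.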

For orientation: AC50 means the midpoint of the concentration-response curve, whichever way the signal moves. In general, IC50 refers to the concentration at which inhibition is half-maximal. As to `CCOC(CN1C(=O)[C@](CC(=O)Nc2ccc(C)cc2)(NC(=O)Nc2ccc(C)cc2)c2ccccc21)OCC`, the AC50 in test [1] was 23.5 µM (active); in [3], 14.8 µM (active); in test [4], 18.6 µM (active); in test [5], 20.9 µM (active). Also, the molecule was called inactive in [2]. Moreover, the half-inhibitory concentration (IC50) in [6] is 23.5 µM (active).

For the molecule `CCCCCCCCCCCC(CC1OC(=O)C1CCCCCC)OC(=O)C(CC(C)C)NC=O` (stereo not given), the result in test [1], in test [2], in test [3], in test [7], in test [5] and in [6] was inactive. Moreover, the fold change in test [8] (stronger effect = lower value, cell number ratio, induced over uninduced) was 0.897 (inactive) and 0.881 (inactive); in test [8] (measured here: relative caspase fold change +Dox/-Dox), 2.53 and 0.818. Also, the cell count in test [8] (measured here: total cells with miR-34 induction, stronger effect = lower value) is 9250 and 6710; in test [8] (measured here: total cells without miR-34 induction) it was 10300 and 7610. Further, the z-score in test [9] (MELAS cybrid survival, CellTiter-Glo 48 h, stronger effect = higher value) is 1.14 (inactive); in test [9] (Rieske KO mouse fibroblast survival, CellTiter-Glo 72 h), -1.74.

As for `O=C1NC(=O)C(c2cnc3ccccn23)=C1c1cn2c3c(cccc13)CN(C(=O)N1CCOCC1)CC2`, the AC50 was 1.05 µM (active) in [1], 0.00833 µM (active) in test [3], 11.8 µM (active) in test [4] and 18.6 µM (active) in test [5]. Moreover, in [2], the molecule was called inactive. Moreover, in test [6], the IC50 was 18.6 µM (active).

In general, viability refers to a read-out of living cells in per cent, often relative to untreated cells. Turning to `CC(C)C[C@H](NC(=O)CNC(=O)c1cc(Cl)ccc1Cl)B1OC(=O)CC(CC(=O)O)(C(=O)O)O1` (stereo not given in full), the AC50 in test [1] was 0.209 µM (active); in test [2] it was 0.132 µM (active); in test [3], 0.0662 µM (active); in [4], 0.0833 µM (active); in [5], 0.235 µM (active). In addition, in [6], the 50% inhibitory concentration (IC50) was 0.132 µM (active). In test [10], this molecule had an SSMD of 2.92. The cell count in test [10] turned out to be 7560. The plate-normalised HSF1 focus index in test [10] is 1.18 (inactive). In addition, the viability in [11] (at 0.000305 µM, OCI-C5x cells, with rucaparib 10 µM, 100% = cells with rucaparib alone) was 104% (inactive); in [11] (at 0.000305 µM, OCI-C5x cells, without rucaparib), 124% (inactive); in [11] (at 0.000305 µM, OCI-P5x cells, with rucaparib 20 µM, 100% = cells with rucaparib alone), 111% (inactive); in test [11] (at 0.000305 µM, OCI-P5x cells, without rucaparib) it was 113% (inactive); in [11] (at 0.00122 µM, OCI-C5x cells, with rucaparib 10 µM, 100% = cells with rucaparib alone) it was 107% (inactive); in test [11] (at 0.00122 µM, OCI-C5x cells, without rucaparib), 123% (inactive). Moreover, the viability in [11] (at 0.00122 µM, OCI-P5x cells, with rucaparib 20 µM, 100% = cells with rucaparib alone) is 111% (inactive); in test [11] (at 0.00122 µM, OCI-P5x cells, without rucaparib), 110% (inactive); in [11] (at 0.00488 µM, OCI-C5x cells, with rucaparib 10 µM, 100% = cells with rucaparib alone), 100% (inactive); in test [11] (at 0.00488 µM, OCI-C5x cells, without rucaparib) it was 122% (inactive); in test [11] (at 0.00488 µM, OCI-P5x cells, with rucaparib 20 µM, 100% = cells with rucaparib alone) it was 112% (inactive); in [11] (at 0.00488 µM, OCI-P5x cells, without rucaparib), 110% (inactive). The viability in [11] (at 0.0195 µM, OCI-C5x cells, with rucaparib 10 µM, 100% = cells with rucaparib alone) was 107% (inactive); in [11] (at 0.0195 µM, OCI-C5x cells, without rucaparib), 119% (inactive); in test [11] (at 0.0195 µM, OCI-P5x cells, with rucaparib 20 µM, 100% = cells with rucaparib alone), 97.5% (active); in test [11] (at 0.0195 µM, OCI-P5x cells, without rucaparib), 104% (inactive); in [11] (at 0.0781 µM, OCI-C5x cells, with rucaparib 10 µM, 100% = cells with rucaparib alone), 101% (inactive); in [11] (at 0.0781 µM, OCI-C5x cells, without rucaparib) it was 118% (inactive). Also, the viability in [11] (at 0.0781 µM, OCI-P5x cells, with rucaparib 20 µM, 100% = cells with rucaparib alone) was 103% (inactive); in test [11] (at 0.0781 µM, OCI-P5x cells, without rucaparib) it was 100% (inactive); in [11] (at 0.313 µM, OCI-C5x cells, with rucaparib 10 µM, 100% = cells with rucaparib alone) it was 25% (active); in test [11] (at 0.313 µM, OCI-C5x cells, without rucaparib) it was 16.8% (active); in test [11] (at 0.313 µM, OCI-P5x cells, with rucaparib 20 µM, 100% = cells with rucaparib alone) it was 12.3% (active); in test [11] (at 0.313 µM, OCI-P5x cells, without rucaparib), 3.86% (active). The viability in test [11] (at 1.25 µM, OCI-C5x cells, with rucaparib 10 µM, 100% = cells with rucaparib alone) is 6.01% (active); in test [11] (at 1.25 µM, OCI-C5x cells, without rucaparib) it was 5.13% (active); in test [11] (at 1.25 µM, OCI-P5x cells, with rucaparib 20 µM, 100% = cells with rucaparib alone), 2.61% (active); in [11] (at 1.25 µM, OCI-P5x cells, without rucaparib) it was 1.15% (active); in [11] (at 5 µM, OCI-C5x cells, with rucaparib 10 µM, 100% = cells with rucaparib alone), 1.84% (active); in test [11] (at 5 µM, OCI-C5x cells, without rucaparib), 1.81% (active). The viability is 1.46% (active) in test [11] (at 5 µM, OCI-P5x cells, with rucaparib 20 µM, 100% = cells with rucaparib alone) and 0.836% (active) in [11] (at 5 µM, OCI-P5x cells, without rucaparib).
